Data from PubChem BioAssay (NCI).
About 79,000 compounds went through this panel and 15% of them were active in at least one assay; those are over-represented in the sample as a whole. Unmarked numbers belong to inactive results. The source made the active and inactive calls. No stated cut-off is given here; in the data, active means growth inhibition above about 70%; inactive means the rest.

Columns and labels:
[1] = NCI Yeast Anticancer Drug Screen. Data for the rad50 strain (AID 155);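 further: 0% = growth of vehicle-only cultures of the same strain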; conditions: S. cerevisiae rad50 strain growth inhibition; at 50.0 µM; active compounds read high
Outline: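 A DNA repair-deficient yeast mutant serves as the test organism; compound-induced growth inhibition is calculated against vehicle-treated cells.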

[2] = NCI Yeast Anticancer Drug Screen. Data for the mec2-1 strain (AID 157); conditions: S. cerevisiae mec2-1 strain, at 50.0 µM, active compounds read high
Outline: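 Compounds were applied to mec2-1 yeast cells. Their growth was then compared with that of vehicle-treated cultures to give growth inhibition.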

[3] = NCI Yeast Anticancer Drug Screen. Data for the sgs1 mgt1 strain (AID 161);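 further: 0% = growth of cultures given vehicle only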; conditions: S. cerevisiae sgs1 mgt1 strain, at 50.0 µM, active compounds read high
Outline: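 Percent growth inhibition was derived by comparing compound-exposed mutant yeast with vehicle-exposed cultures. The strain carries alterations in DNA damage repair.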

[4] = NCI Yeast Anticancer Drug Screen. Data for the cln2 rad14 strain (AID 165);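 further: 0% = growth equal to vehicle treated cultures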; conditions: S. cerevisiae cln2 rad14 strain, at 50.0 µM, active compounds read high
Outline: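 Strain: cln2 rad14 yeast, altered in cell cycle control and DNA damage repair. Read-out: growth inhibition vs vehicle.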

[5] = NCI Yeast Anticancer Drug Screen. Data for the bub3 strain (AID 167); conditions: S. cerevisiae bub3 mutant strain, at 50.0 µM, active compounds read high
Outline: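 Inhibition values come from growth of compound-treated mutant yeast normalised to vehicle-treated controls.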

[6] = NCI Yeast Anticancer Drug Screen. Data for the mlh1 rad18 strain (AID 175); conditions: S. cerevisiae mlh1 rad18 strain growth inhibition; at 50.0 µM; active compounds read high
Outline: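 A repair-deficient yeast strain is exposed to test compound, and growth is scored relative to vehicle-treated controls.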

Structure (SMILES)	growth inhibition [1]	growth inhibition [2]	growth inhibition [3]	growth inhibition [4]	growth inhibition [5]	growth inhibition [6]
COc1cc(OC)c(/C=C2\N=C(C)N(Nc3nnc(NN4C(=O)/C(=C/c5c(OC)cc(OC)cc5OC)N=C4C)c4ccccc34)C2=O)c(OC)c1	-0.15%	-2.25%	-12.8%	-2.5%	-2.7%	8.15%
ClC1(Cl)C2CCOC21n1cnc2ccccc21 (stereo not given)	11.8%	-5.1%	-8.3%	4.95%	8.25%	-11.2%
Cc1cc(Nc2ccc(S(=O)(=O)O)c3cc(S(=O)(=O)O)cc(S(=O)(=O)O)c23)c2ccccc2n1	-14.1%	4.3%	3.2%	-10.9%	6%	8.7%
CC1(C)/C(=N\NC(N)=O)C2CCC1C2 (stereo not given)	-19.9%	-25.6%	2.65%	-4.05%	-11.6%	-16.9%
COc1c(O)c(/C=C/C(=O)NN)cc2ccoc12	-4.75%	-10.3%	-25.1%	-16.5%	15.8%	-23.9%
O=S(/N=C/c1ccccc1)c1ccc(Cl)cc1 (stereo not given)	-7.6%	4.5%	12.4%	13.9%	9.4%	13%
CCCc1nc2ccccc2c(=O)n1/N=C/c1ccc(Cl)cc1Cl	-11.7%	0.4%	0.05%	3%	-3.45%	-3.4%
O=C1c2ccccc2C(=O)N1CCCSc1ccc(F)cc1	32.8%	-9.5%	28.4%	3.5%	15.3%	36.2%
NC(=O)C1=CC2C3C=CC2(O)C(=O)OC3O1 (stereo not given)	-15.3%	-28.6%	-12.6%	3.2%	-22.9%	-11.1%
Cn1c(=O)c2c(nc(Cl)n2C)n(C)c1=O	42.5%	14.5%	-16.1%	-29.3%	-7.65%	28.9%
Cc1c2ccnc(C#N)c2c(C)c2c1[nH]c1ccccc12	-19.8%	3%	-16.9%	-13.3%	12.8%	7.5%
O=C1c2cccc3cc([N+](=O)[O-])cc(c23)C(=O)N1CCNCCNCCNCCN1C(=O)c2cccc3cc([N+](=O)[O-])cc(c23)C1=O	86% (active)	89% (active)	89.3% (active)	90.2% (active)	89.2% (active)	90.9% (active)
c1ccc(-c2cnn3c(-c4ccccc4)cnnc23)cc1	-1.65%	-8.1%	-2.55%	2.8%	2.8%	4.65%
O=c1/c(=C/c2ccccc2F)sc2nc3ccccc3n12	-2.85%	-11.3%	12.2%	29%	21.1%	12.3%
Cc1nc(C(F)(F)F)cc(=O)[nH]1	7.4%	-3.6%	15.7%	-1.25%	-5.4%	51%
Cc1ccc(NC(Nc2ccc(C)c(Cl)c2)C(Cl)(Cl)Cl)cc1Cl	9.65%	-24%	-5.7%	-7.7%	5.75%	-15.3%
O=C1NC(c2ccccc2)(c2ccccc2)C(=O)N1CCCCCCN1C(=O)NC(c2ccccc2)(c2ccccc2)C1=O	8.35%	3.45%	4%	0.25%	-7.15%	18.2%
COc1ccc(C(O)C(c2ccc(OCc3ccccc3)cc2)c2ccc(OCc3ccccc3)cc2)cc1 (stereo not given)	1.05%	-27.9%	-5.15%	-4.25%	-29.2%	-22.4%
COc1ccc2c(c1)C(N)CC2=O (stereo not given)	14%	7.7%	0.75%	8.75%	1.75%	-12.9%
NN1C(=O)CC(c2cccc(Cl)c2)C1=O (stereo not given)	1.7%	4.55%	-2.4%	21.9%	-2.6%	32.3%
